The record followed here is the supplement of paper PMC6555819.

The subject of one assay is PPARg DBDmut IVT, anti-PPARg (DBD mutation: PPARg1 K132A/R137A, NR concentration 270 nM). The assay is described as follows: PBM binding z-score (relative to random genomic background probes); higher = stronger binding; sequences stand for … in GC…GCGATTGACAGCGTAGAATGAAGG
In short, it runs like this: (§1)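 Each nuclear receptor dimer, without ligand, was incubated for 1 h on custom Agilent 4×180K protein-binding microarrays. Binding was detected with antibodies against each partner (one per run), and scanned fluorescence was regression-normalized. The binding z-scores are referenced to random human genomic background probes.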
In turn, TCTAGCAGGCCAGAGGGTCACACAAGAGGTACGG had a PBM binding z-score of -0.172.

In the case of AGTCAAAGTTCACTTGGTAACGTAAGATTCAGCT, the PBM binding z-score is 0.299.

The sequence CCGACTGGGGCAGAAAGGTTACCATGCCATCCGG showed a PBM binding z-score of -1.09.

The sequence GCTCGGAGGACACGGTCAGAGCTTTGTCCGTAGA showed a PBM binding z-score of -1.2.

For the sequence CCTATTAGTTGACCATAAGGTCAACCGAAGCTCG, the PBM binding z-score amounted to 1.37.

AGTCAAAGCTCATCTAGGTAACGTAAGATATGCT yielded a PBM binding z-score of 0.493.

Sequence TCTAGTTGGTCACGAAGGTCACACACGACGGGTA showed a PBM binding z-score of 1.16.

TCAGATAGGTAATACAGGTGAAAGTCGGCATCTA gave a PBM binding z-score of 0.382.

In turn, CAGCCTAGGTCGGGGCCAGTATAGGAGGAACGTT returned a PBM binding z-score of -1.04.

In turn, CGAACTAGATCAAGGACAGTGAATCTCCGCACGC gave a PBM binding z-score of -0.153.

As to CGTCCAAGGTCAAGGTCAGCGAAAGAGACTCGAA, the PBM binding z-score is -0.753.

For CAGCCTAGGTCAAGGCCAGTATAGGAGGAACGTT, the PBM binding z-score was -0.631.

In the case of ATACCAAGGTGATCGTGAGGTGGTTGATACTAAC, the PBM binding z-score amounted to 0.15.

CAAACTAGGTCGCAGAGGTCAAAGTCCGTGCGTA displayed a PBM binding z-score of 1.62.

Sequence ATCTCTAAGTAAGACTCAGTTCAGTGAAGAACGC registered a PBM binding z-score of 1.04.

CGTCAAAGTTCAACTAAGGTAACGGAAAGCACGC: the PBM binding z-score is 0.064.

TCTTGTAGATTAAAGGTTAAGAAAGCCGAAGCCT returned a PBM binding z-score of 0.455.

TCGTATAGGTAAAGGTGAAAGTCGAACGATATGA had a PBM binding z-score of 0.655.

The sequence CCTGCTAGGTCAATGGTCAACTAAAGCAGCTCGC came in with a PBM binding z-score of -1.17.

TCTCGGACGACACGAAGGTCAGAGCTTTCCAGAG displayed a PBM binding z-score of -0.777.

Sequence AAAGACAGGTGATGAAGGTAACTCAGGCTATCAT came in with a PBM binding z-score of -0.142.

Consider TCTTGTAGTTCAGCAGGTTAAGAAAGCTGGCCAA, for which the PBM binding z-score stood at 0.25.

Regarding TAGAGTAGGTTAGTCGGGGCATTCAGCCAACATA, the PBM binding z-score came out at 1.55.

The sequence CGTCCAAGGTCAGAGAGGTAAGTGAATGCCGAGT returned a PBM binding z-score of -0.788.

Consider CCGACTGTGGCAAAGGTTACCATACTCAGTACGA, for which the PBM binding z-score was -0.266.

Sequence CAGCCGAGGTCAGGGCCAGTATAGGAGGAACGTT came in with a PBM binding z-score of -0.547.

CCAACTAGGTCAAGGTCAAAGTCGGTTTGTGCCA yielded a PBM binding z-score of 1.36.

In turn, CCTAGCAGGCCCATCTGGGTCACTCAAGGCTTGA yielded a PBM binding z-score of -1.83.

As for CATCAAAGTTCAACTAAGGTAACGTAAAGCACGC, the PBM binding z-score came out at 1.35.

On to ACTAGCTGGTCAGCTGAGGTCACACACAATTCGG, for which the PBM binding z-score was -0.428.

TCTTGTAGATCAACAGGAGGTTGAGAAAGATCGA: the PBM binding z-score is -0.116.

Sequence CTACCAAGGTGAACAAGGTCGTGGATTACTATTC came in with a PBM binding z-score of -0.0966.

On to ACTCGGAGGACAAAGGTCAGAGCTACGCCAGTGA, for which the PBM binding z-score was 0.127.

In turn, TCTTGTAGATCAATAGAGTTTAAGAAAGTGCGCT displayed a PBM binding z-score of 0.852.

Take TAGCCCAGGTCATGCGGGCCAGTATAGTGTCGGC: the PBM binding z-score was -0.838.

On to AGAACAAGGGCAATGAGTTGATAGCACGGGTGGC, for which the PBM binding z-score is -0.527.

Turning to CCTACTGGGCCACGAAAGGTCATTGAATCAGTGA, the PBM binding z-score was -0.421.

On to GCTTGTTGATCAAGGTTAAGAAAGACTAAGCTAA, for which the PBM binding z-score is -0.0505.

On to CCTACTGGGCCAAGGACATTGATCAGTCAAAGCA, for which the PBM binding z-score is -0.839.

In turn, AGAATGAGGTTATACCTAGATCAGGGAAGAAAGT had a PBM binding z-score of 0.686.

The subject of another assay is PPARg homodimer (NR concentration 180 nM). The assay is described as above. A digest of the protocol: as §1
TCTAGCAGGCCAGAGGGTCACACAAGAGGTACGG returned a PBM binding z-score of 1.57.

Take AGTCAAAGTTCACTTGGTAACGTAAGATTCAGCT: the PBM binding z-score came to 1.76.

Turning to CCGACTGGGGCAGAAAGGTTACCATGCCATCCGG, the PBM binding z-score was determined as 0.386.

Sequence GCTCGGAGGACACGGTCAGAGCTTTGTCCGTAGA displayed a PBM binding z-score of -0.679.

Turning to CCTATTAGTTGACCATAAGGTCAACCGAAGCTCG, the PBM binding z-score came out at 4.93.

In turn, AGTCAAAGCTCATCTAGGTAACGTAAGATATGCT registered a PBM binding z-score of -0.497.

Regarding TCTAGTTGGTCACGAAGGTCACACACGACGGGTA, the PBM binding z-score is 3.64.

Sequence TCAGATAGGTAATACAGGTGAAAGTCGGCATCTA yielded a PBM binding z-score of 0.675.

Take CAGCCTAGGTCGGGGCCAGTATAGGAGGAACGTT: the PBM binding z-score is -0.152.

The sequence CGAACTAGATCAAGGACAGTGAATCTCCGCACGC registered a PBM binding z-score of 0.0368.

Take CGTCCAAGGTCAAGGTCAGCGAAAGAGACTCGAA: the PBM binding z-score stood at 3.43.

On to CAGCCTAGGTCAAGGCCAGTATAGGAGGAACGTT, for which the PBM binding z-score stood at 0.784.

ATACCAAGGTGATCGTGAGGTGGTTGATACTAAC gave a PBM binding z-score of 0.0507.

The sequence CAAACTAGGTCGCAGAGGTCAAAGTCCGTGCGTA registered a PBM binding z-score of 3.69.

As for ATCTCTAAGTAAGACTCAGTTCAGTGAAGAACGC, the PBM binding z-score was found to be 0.659.

For CGTCAAAGTTCAACTAAGGTAACGGAAAGCACGC, the PBM binding z-score worked out at 3.4.

Take TCTTGTAGATTAAAGGTTAAGAAAGCCGAAGCCT: the PBM binding z-score came out at 1.17.

TCGTATAGGTAAAGGTGAAAGTCGAACGATATGA showed a PBM binding z-score of 1.4.

For the sequence CCTGCTAGGTCAATGGTCAACTAAAGCAGCTCGC, the PBM binding z-score worked out at 1.41.

As for TCTCGGACGACACGAAGGTCAGAGCTTTCCAGAG, the PBM binding z-score worked out at 1.07.

AAAGACAGGTGATGAAGGTAACTCAGGCTATCAT returned a PBM binding z-score of 0.408.

With TCTTGTAGTTCAGCAGGTTAAGAAAGCTGGCCAA, the PBM binding z-score was found to be 0.434.

Regarding TAGAGTAGGTTAGTCGGGGCATTCAGCCAACATA, the PBM binding z-score amounted to 1.27.

Regarding CGTCCAAGGTCAGAGAGGTAAGTGAATGCCGAGT, the PBM binding z-score stood at 1.67.

CCGACTGTGGCAAAGGTTACCATACTCAGTACGA showed a PBM binding z-score of 1.71.

Turning to CAGCCGAGGTCAGGGCCAGTATAGGAGGAACGTT, the PBM binding z-score was found to be 2.95.

Turning to CCAACTAGGTCAAGGTCAAAGTCGGTTTGTGCCA, the PBM binding z-score was 4.31.

Consider CCTAGCAGGCCCATCTGGGTCACTCAAGGCTTGA, for which the PBM binding z-score was 0.0647.

Turning to CATCAAAGTTCAACTAAGGTAACGTAAAGCACGC, the PBM binding z-score turned out to be 3.92.

For the sequence ACTAGCTGGTCAGCTGAGGTCACACACAATTCGG, the PBM binding z-score amounted to 2.22.

The sequence TCTTGTAGATCAACAGGAGGTTGAGAAAGATCGA showed a PBM binding z-score of -0.716.

As to CTACCAAGGTGAACAAGGTCGTGGATTACTATTC, the PBM binding z-score was found to be 1.98.

On to ACTCGGAGGACAAAGGTCAGAGCTACGCCAGTGA, for which the PBM binding z-score turned out to be 3.04.

Take TCTTGTAGATCAATAGAGTTTAAGAAAGTGCGCT: the PBM binding z-score is -0.192.

Take TAGCCCAGGTCATGCGGGCCAGTATAGTGTCGGC: the PBM binding z-score stood at 0.868.

In turn, AGAACAAGGGCAATGAGTTGATAGCACGGGTGGC returned a PBM binding z-score of 0.058.

As for CCTACTGGGCCACGAAAGGTCATTGAATCAGTGA, the PBM binding z-score was 2.53.

In turn, GCTTGTTGATCAAGGTTAAGAAAGACTAAGCTAA came in with a PBM binding z-score of -0.0187.

Consider CCTACTGGGCCAAGGACATTGATCAGTCAAAGCA, for which the PBM binding z-score is -0.294.

AGAATGAGGTTATACCTAGATCAGGGAAGAAAGT showed a PBM binding z-score of 0.0294.
